Data: publication PMC5913336, “True equilibrium measurement of transcription factor-DNA binding affinities using automated polarization microscopy”

Molecular target: T1, Croc (Drosophila melanogaster, UniProt P32027 54-175)
T1 sequence: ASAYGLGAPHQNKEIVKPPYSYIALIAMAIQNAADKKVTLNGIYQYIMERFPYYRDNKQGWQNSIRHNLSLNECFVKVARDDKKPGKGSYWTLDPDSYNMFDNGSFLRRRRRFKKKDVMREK
Experiment: FP; 20 mM Tris-acetate pH 7.0, 50 "nM" NaCl as printed (probably mM), 0.01% Tween 20, 0.1 mM DTT; conventional titration
Conditions: tags: N-GST (pGEX-6P-1, kept); dsDNA, one strand shown

Sequence | binding signal | Kd
TTATATAAATATA | 2.66 Kd / Kd of best base at the position | 
TTAGATAAATTTA | 35.4 Kd / Kd of best base at the position | 
GTAGATAAATATA | 13.8 Kd / Kd of best base at the position | 
TTAGATAAATGTA | 79 Kd / Kd of best base at the position | 
TGAGATAAATATA | 76.4 Kd / Kd of best base at the position | 
TTAGATGAATATA | 2300 Kd / Kd of best base at the position | 
CTAGATAAATATA | 4.3 Kd / Kd of best base at the position | 
TTAGATTAATATA | 109 Kd / Kd of best base at the position | 
TTAGATAAAAATA | 380 Kd / Kd of best base at the position | 
TTAGATATATATA | 164 Kd / Kd of best base at the position | 
TTACATAAATATA | 6.62 Kd / Kd of best base at the position | 
TTGGATAAATATA | 5.64 Kd / Kd of best base at the position | 
TTAGATAAATATG | 17.4 Kd / Kd of best base at the position | 
TTAGATAAATATC | 2.74 Kd / Kd of best base at the position | 
TTAGATAACTATA | 387 Kd / Kd of best base at the position | 
TTAGTTAAATATA | 43.2 Kd / Kd of best base at the position | 
TTCGATAAATATA | 33 Kd / Kd of best base at the position | 
TTAGATAATTATA | 197 Kd / Kd of best base at the position | 
TTAGACAAATATA | 16.3 Kd / Kd of best base at the position | 
TTAAATAAATATA | 1.66 Kd / Kd of best base at the position | 

Sequence | binding signal | Kd
TCAGATAAATATA | 51.8 Kd / Kd of best base at the position | 
TTAGATAAATATA |  | ~0.3 nM
TTAGATAAACATA | 1.86 Kd / Kd of best base at the position | 
TTAGATAAATAGA | 5.76 Kd / Kd of best base at the position | 
TTAGATAAATACA | 1.16 Kd / Kd of best base at the position | 
TTAGATAAATAAA | 2.04 Kd / Kd of best base at the position | 
TTAGAAAAATATA | 7.44 Kd / Kd of best base at the position | 
TTTGATAAATATA | 15.4 Kd / Kd of best base at the position | 
TTAGATAGATATA | 1160 Kd / Kd of best base at the position | 
TAAGATAAATATA | 7.76 Kd / Kd of best base at the position | 
TTAGATAAATATT | 1.02 Kd / Kd of best base at the position | 
TTAGATCAATATA | 8.58 Kd / Kd of best base at the position | 
TTAGAGAAATATA | 48.4 Kd / Kd of best base at the position | 
TTAGATACATATA | 93.4 Kd / Kd of best base at the position | 
TTAGATAAAGATA | 119 Kd / Kd of best base at the position | 
ATAGATAAATATA | 9.22 Kd / Kd of best base at the position | 
TTAGATAAATCTA | 46 Kd / Kd of best base at the position | 
TTAGGTAAATATA | 3.08 Kd / Kd of best base at the position | 
TTAGATAAGTATA | 95 Kd / Kd of best base at the position | 
